An excerpt weighted towards active compounds, which were near 5.3% of everything screened.
HP1b binding inh – blocks HP1-beta chromodomain binding to methylated histone tails; Potency, µM (series often up to 114 µM), most hits filed as inhibitors; AlphaScreen HP1-beta / biotin-H3K9me3 peptide binding; hit rate 0.56% among 390,000; further: nearly all actives have a fitted effect of over 70% in size
Target sequence (P83916 whole entry, looked up): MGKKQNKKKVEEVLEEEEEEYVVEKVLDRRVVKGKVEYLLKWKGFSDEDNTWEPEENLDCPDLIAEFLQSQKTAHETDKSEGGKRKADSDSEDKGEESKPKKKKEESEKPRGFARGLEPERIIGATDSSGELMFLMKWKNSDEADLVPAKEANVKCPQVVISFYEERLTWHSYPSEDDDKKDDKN
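AlphaScreen: HP1-beta (50 nM) preformed 30 min with biotin-H3(1-18)K9me3 peptide (50 nM) in PBS pH 7.4, 0.01% Tween-20. Compound added for 30 min at RT, then streptavidin donor/nickel chelate acceptor beads (10 ug/mL) for 30 min.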
TDP1 block – inhibitors of human tyrosyl-DNA phosphodiesterase TDP1 | Q9NUW8 | recombinant TDP1, AlphaScreen DNA substrate cleavage | Potency, µM (doses to about 130 µM), usual class: inhibitors | hit rate 0.28% among 350,000; further: nearly all actives have a fitted effect of over 40% in size
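Recombinant E. coli-expressed Tdp1 (1 nM) preincubated with compound 15 min at RT, then 5'-biotin/3'-phosphotyrosine-FITC DNA substrate (15 nM) added for 5 min. AlphaScreen beads (10 ug/ml) added, 10 min RT; tyrosine-FITC cleavage read as signal loss.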
Six1-Eya2 inh – Six1/Eya2 interaction inhibition | AlphaScreen GST-Six1/His-Eya2 binding, biochemical; stronger effect = lower value | activity change, % (no concentration beside the values) | hit rate 0.56% among 360,000 | AID 651725; in the data active means activity change below about -65%; inconclusive means mostly about -30% to -63%
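Compounds are tested against tagged Six1 and Eya2 proteins bridged by glutathione donor and nickel acceptor beads; after a one-hour incubation at 37 °C without light, AlphaScreen emission is recorded.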
BAZ2B inh – blocks human BAZ2B; AlphaScreen BAZ2B-H3K14Ac peptide displacement; hit rate 4.4% among 360,000; Q9UIF8; Potency, µM (titrated, usually from 114 µM), hits mostly inhibitors; further: nearly all actives have a fitted effect of over 60% in size
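In this displacement format the biotinylated H3(5-23) peptide acetylated at Lys14 serves as ligand at 50 nM, with BAZ2B at 50 nM in PBS pH 7.4 containing 0.01% Tween-20. Donor and acceptor beads are 10 ug/mL final.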
JMJD2A Tudor inh – blocks the human JMJD2A Tudor domain. O75164. AlphaScreen JMJD2A-Tudor / H3K4me3 peptide binding. Potency, µM (titrated, usually from 114 µM), usual class: inhibitors. hit rate 4.4% among 390,000. AID 504339; further: nearly all actives have a fitted effect of over 50% in size
CtBP-E1A inh – blocks the CtBP interaction with E1A; hit rate 0.49% among 340,000; AID 651724; AlphaScreen GST-E1A/His-CtBP binding, 1536-well; stronger effect = lower value; activity change, % (test concentration not listed); in the data active means activity change below about -65%; inconclusive means mostly about -30% to -63%
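Homogeneous bead-based format: GST-tagged E1A captured on glutathione donor beads, His-tagged CtBP on nickel acceptor beads; compounds precede bead addition by 2 h at 37 °C.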
Large screens that a line does not name were inactive. Unless noted, the call rests on the fitted dose curve; in most records, active means well fitted inhibition curve with a large enough effect; inconclusive means small, poorly fitted or top-dose-only effect; inactive means no such curve, though single readings can be large or run the other way.

CC(=O)N1CCCc2cc(S(=O)(=O)N(C)CC(=O)Nc3ccc(F)c(Cl)c3)ccc21	none (no result: Six1-Eya2 inh, CtBP-E1A inh)
Oc1c(I)cc(I)c2cccnc12	Six1-Eya2 inh -66.6, JMJD2A Tudor inh 56.2µM, CtBP-E1A inh -73.0
Nc1nnc(CC(=O)N/N=C/c2ccc(-c3cccc(C(=O)O)c3)o2)s1	Six1-Eya2 inh -66, JMJD2A Tudor inh inconclusive, CtBP-E1A inh -71 (no result: TDP1 block)
COc1ccc(C(CCN2CCCCC2)c2c(OC)cc(OC)c3c(-c4ccccc4)cc(=O)oc23)cc1 (stereo unspecified)	JMJD2A Tudor inh inconclusive
COc1ccc(C(NC(C)=O)c2ccc3cccnc3c2O)c(OC)c1 (stereo unspecified)	Six1-Eya2 inh inconclusive, BAZ2B inh 28µM, JMJD2A Tudor inh 79µM, CtBP-E1A inh inconclusive
Oc1ccc(/C=N/Nc2ncc(Br)cn2)c(O)c1	Six1-Eya2 inh -88, BAZ2B inh 14µM, JMJD2A Tudor inh inconclusive, CtBP-E1A inh -92
COc1ccc(NC(=O)C(NS(=O)(=O)c2cccc3nsnc23)c2ccccc2)cc1 (stereo unspecified)	none (no result: Six1-Eya2 inh, BAZ2B inh, CtBP-E1A inh)
CC(=O)c1cc(-c2ccc(F)cc2)n(CCC(=O)NC(C)(C)C)c1C	BAZ2B inh 50.1µM (no result: CtBP-E1A inh)
Cc1ccc(-n2c(=O)c3cc4c(=O)n(-c5ccc(C)c(C)c5)c(=O)c4c(C(=O)c4ccc(C(=O)O)cc4)c3c2=O)cc1C	HP1b binding inh inconclusive, BAZ2B inh 10µM, JMJD2A Tudor inh 12.6µM
COc1ccc(C(NCC(=O)NC(C)c2ccc(Cl)cc2)c2ccccc2)cc1 (stereo unspecified)	HP1b binding inh inconclusive, BAZ2B inh 79.4µM, JMJD2A Tudor inh 25.1µM (no result: TDP1 block)
COc1ccc(C(=O)c2sc(Nc3cc(Cl)ccc3C)nc2N)cc1OC	BAZ2B inh inconclusive, JMJD2A Tudor inh 22.4µM (no result: Six1-Eya2 inh, CtBP-E1A inh)
COc1ccccc1-c1nc2s/c(=C\c3cccs3)c(=O)n2n1	none
CCOc1ccc(N2C(=O)CS/C2=C(\C(Cl)=C(Cl)Cl)[N+](=O)[O-])cc1	BAZ2B inh 50.1µM, JMJD2A Tudor inh 5.01µM
Cc1cccc(N2C(=O)C=CC2=O)c1	HP1b binding inh inconclusive, JMJD2A Tudor inh 20µM (no result: TDP1 block, BAZ2B inh)
O=C(NC1CCCCC1)c1n[nH]c2c1CC(c1ccccc1)CC2 (stereo unspecified)	none (no result: CtBP-E1A inh)
COc1ccc(Oc2coc3cc(OC(=O)/C=C/c4ccccc4)ccc3c2=O)cc1	CtBP-E1A inh inconclusive
Cc1cccc(C(=O)n2c(=S)nc3cc(C)ccn32)c1	JMJD2A Tudor inh 39.8µM
Oc1c(Cl)cc(Cl)c2cccnc12	Six1-Eya2 inh -90.4, JMJD2A Tudor inh 28.2µM, CtBP-E1A inh -90.3 (no result: BAZ2B inh)
NC(=S)N=Nc1c(O)cc(O)c2[nH]c(=O)ccc12	HP1b binding inh 18µM, Six1-Eya2 inh -85, JMJD2A Tudor inh 50µM (no result: TDP1 block, BAZ2B inh)
COc1ccc(N2CCN(C(=O)c3cc4c(-c5ccccc5F)nn(C)c4s3)CC2)cc1	HP1b binding inh inconclusive, JMJD2A Tudor inh 11.2µM (no result: Six1-Eya2 inh, BAZ2B inh, CtBP-E1A inh)
Fc1ccc(-n2c(-c3ccc4ccccc4n3)n[nH]c2=S)cc1	none
C[N+]1(CC(=O)OCCCc2ccccc2)CCCC1	BAZ2B inh 56.2µM, JMJD2A Tudor inh inconclusive
O=[N+]([O-])c1cccn2cc(-c3ccc(Br)cc3)nc12	TDP1 block 40µM, BAZ2B inh inconclusive, JMJD2A Tudor inh inconclusive
Cc1nc(NCCCn2ccnc2)c2ccccc2n1	JMJD2A Tudor inh 89µM
O=c1cc(CSc2ccccc2)[nH]c(=S)[nH]1	JMJD2A Tudor inh 89.1µM
O=C1/C(=C\c2cccc(O)c2)SC(=S)N1Cc1ccccc1	BAZ2B inh 39.8µM, JMJD2A Tudor inh 44.7µM (no result: TDP1 block, CtBP-E1A inh)
O=[N+]([O-])c1cc(CN2CCCCCC2)ccc1O	none (no result: TDP1 block)
CCCCN(C)C(=O)c1ccc2c(=O)n3nc(Nc4cc(C)ccc4C)sc3nc2c1	none (no result: Six1-Eya2 inh, CtBP-E1A inh)
N#CCC(=O)Nc1ccc(C(=O)OCC(=O)N2CCN(C(=O)c3ccco3)CC2)cc1	TDP1 block 45µM, JMJD2A Tudor inh inconclusive (no result: BAZ2B inh)
CCCCOc1ccc2c(c1)C(=O)c1cc(O)ccc1-2	HP1b binding inh 44.7µM, BAZ2B inh 35.5µM, JMJD2A Tudor inh 28.2µM
COc1cc(OC)c2c(-c3ccccc3)cc(=O)oc2c1C(CC(=O)N1CCCC1)c1ccc2c(c1)OCO2 (stereo unspecified)	BAZ2B inh inconclusive, JMJD2A Tudor inh inconclusive (no result: TDP1 block)

Compound activity: PubChem, National Center for Advancing Translational Sciences (NCATS)
